Screening data deposited in PubChem BioAssay by National Center for Advancing Translational Sciences (NCATS).
Pin1 inh: human Pin1 inhibition; 390,000 tested, 0.009% active; Q13526; Potency, µM (highest dose often 115 µM), usual class: inhibitors; AID 504891; Pin1 FP peptide displacement, HiFluor488, 10 min; active means well fitted inhibition curve with a large enough effect in the polarisation, with a control signal flat, not every such curve was filed as active; inconclusive means small, poorly fitted or top-dose-only effect, or effect the other way, or a change in a side signal; inactive means no such curve, though single readings can be large or run the other way; the % refers to the polarisation
gsp antag: antagonizes gsp, the McCune-Albright syndrome mutation. gsp-mutant cells, cAMP HTRF, 30 min. Potency, µM (top dose mostly 76.9 µM), most hits filed as inhibitors. 340,000 tested, 0.4% active; calls by dose curve; cell line not stated here;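 further: intracellular cAMP measured with PDE inhibitor Ro 20-1724 present during compound exposure; nearly all actives have a fitted effect of over 65% in size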
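Measurement of cellular cAMP by homogeneous time-resolved fluorescence following a 30 min compound exposure at 37C. The PDE inhibitor […] was present throughout; the assay buffer was DPBS with 0.05% BSA and 0.005% Tween 20.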
TSHR antag: human thyrotropin receptor antagonism | P16473 | TSHR-expressing cells, TSH-stimulated cAMP HTRF, 2 h; stronger effect = lower value | activity change, negative = inhibition, % at 11.5 µM | 330,000 tested, 0.2% active | AID 504810;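 active means activity change below a set negative limit, meaning inhibition stronger than a set level, cut at about -70% in these data; inconclusive means activity change between two set negative limits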
Target sequence (P16473 whole entry, looked up): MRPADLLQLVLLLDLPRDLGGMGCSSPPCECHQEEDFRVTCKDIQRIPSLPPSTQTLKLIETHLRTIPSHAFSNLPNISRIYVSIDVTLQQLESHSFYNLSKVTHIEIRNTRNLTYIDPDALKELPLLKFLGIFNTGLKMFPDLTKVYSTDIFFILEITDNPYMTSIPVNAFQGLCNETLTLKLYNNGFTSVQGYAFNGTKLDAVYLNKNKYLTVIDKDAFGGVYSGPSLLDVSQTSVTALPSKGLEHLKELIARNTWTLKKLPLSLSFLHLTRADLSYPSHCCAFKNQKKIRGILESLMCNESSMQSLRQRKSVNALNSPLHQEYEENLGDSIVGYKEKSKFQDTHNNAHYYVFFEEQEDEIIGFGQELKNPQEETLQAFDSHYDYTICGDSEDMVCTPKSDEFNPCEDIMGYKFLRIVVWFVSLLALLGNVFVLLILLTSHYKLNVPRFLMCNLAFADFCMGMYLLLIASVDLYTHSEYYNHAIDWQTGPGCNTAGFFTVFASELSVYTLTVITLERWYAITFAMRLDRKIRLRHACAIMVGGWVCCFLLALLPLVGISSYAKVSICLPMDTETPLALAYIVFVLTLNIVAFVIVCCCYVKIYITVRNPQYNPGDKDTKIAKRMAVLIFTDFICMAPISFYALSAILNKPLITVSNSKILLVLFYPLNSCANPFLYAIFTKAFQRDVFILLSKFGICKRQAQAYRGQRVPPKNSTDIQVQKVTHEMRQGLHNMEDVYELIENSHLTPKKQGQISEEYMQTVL
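Cell-based HTRF cAMP assay; TSHR cells + compound, TSH EC80 (4nM final), 2 h, 37 deg C. Lysis with anti-cAMP cryptate and cAMP-d2, 30 min RT, read 665/620 nm.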
TCR act: activators of T cell receptors | primary human leukocytes, anti-CD3, IL-2 HTRF, 48 h | Potency, µM (highest dose often 9.22 µM), most hits filed as activators | 330,000 tested, under 10 active | AID 504894; active means well fitted activation curve with a large enough effect; inconclusive means small, poorly fitted or top-dose-only effect, or another doubt; inactive means no such curve, though single readings can be large or run the other way
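Human primary leukocytes + a-CD3 beads + cpd, 48 hr; IL-2 in supernatant by HTRF (ex 320nm / em 665nm). No co-stimulatory signal supplied.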
gsp ag: gsp mutant agonism; Potency, µM (highest dose often 76.9 µM), usual class: activators; 340,000 tested, 0.13% active; gsp mutant cells, cAMP HTRF, 30 min; active means well fitted activation curve with a large enough effect; inconclusive means small, poorly fitted or top-dose-only effect, or another doubt; inactive means no such curve, though single readings can be large or run the other way; cell line not stated here;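 further: phosphodiesterase inhibitor Ro 20-1724 added with compounds to block cAMP breakdown; nearly all actives have a fitted effect of over 60% in size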
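Cells stably selected in G418 were plated at 2000/well, grown 16-24 hr, then given compounds in DMSO with the PDE inhibitor […] (300 uM solution added) for 30 min at 37C; cAMP was read by HTRF.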
Numbers stand for hits; – = inactive; ? = inconclusive; · = no result shown; [ ] = another dose, or the depositor's remark. The list is not random: actives were taken first. Their share in the collection is about 0.63%.

SMILES	Pin1 inh	gsp antag	TSHR antag	TCR act	gsp ag
CC(C)OCCCn1c(=O)c2ccccc2n2c(CCC(=O)NC3CCN(Cc4ccccc4)CC3)nnc12	–	–	-125	–	?
COc1ccc(OC)c(CNC(=O)c2nn(C)c3c2CSc2ccccc2-3)c1	–	·	·	·	·
O=C(O)c1cc(C(=O)O)c(-c2ccccc2)c(C(=O)O)c1	–	–	–	–	–
CCCCNC(=O)c1sc(=S)n2c1[nH]c(=O)c1ccccc12	–	25.1µM	-73.9	–	–
O=C(OCC(=O)N1CCCC1)c1ccc(S(=O)(=O)Nc2ccccc2)cc1	–	11µM	–	–	–
O=C1c2ccccc2C(=O)c2c(/C=C/N3CCCCC3)ccnc21	·	–	·	–	8.9µM
CCCc1cc(C(=O)Nc2ccc(C(=O)c3ccc(F)cc3)cc2)n(C)n1	–	35.5µM	–	–	–
Cc1ccnc(NS(=O)(=O)c2ccc(N3C(=O)c4ccccc4C3=O)cc2)n1	–	–	–	–	25µM
CCOc1ccc(NS(=O)(=O)c2ccc3nc(-c4ccccc4)[nH]c3c2)cc1	–	·	·	·	·
Cc1ccc(CC(=O)Nc2ccc(S(=O)(=O)Nc3nccc(C)n3)cc2)cc1	–	8.9µM	–	–	–
CC(=O)Nc1ccc(S(=O)(=O)N2CCC(C(=O)N[C@@H](C)C(=O)NC3CCCC3)CC2)cc1	–	50.1µM	–	–	–
CC(NC(=O)Nc1nnc(C(F)(F)F)s1)(C(F)(F)F)C(F)(F)F	–	6.3µM	-94	–	?
COc1cc(CNCc2ccncc2)cc(Br)c1OCc1ccccc1F	–	32µM	–	–	–
NC(=S)c1cc2ccc(O)cc2oc1=O	?	–	–	–	2.5µM
Cc1ccccc1-c1noc(N)c1C#N	?	–	–	–	–
COC(=O)c1cccc(NC(=O)/C=C/c2cccc([N+](=O)[O-])c2)c1	–	–	–	–	–
OCCn1c(-c2ccc3c(c2)OCO3)csc1=Nc1ccccc1	–	28.2µM	–	–	–
Cc1ccc(Cn2c(C(=O)O)c(CNCCc3ccco3)c3ccc(C)cc32)cc1	–	·	·	·	·
O=C(CN(C(=O)CCC(=O)Nc1nccs1)c1ccc2c(c1)OCO2)NCc1ccc(F)cc1	–	–	–	–	–
COc1ccc2c(c1)cc1c(=O)n(CC(=O)NCCCN3CCOCC3)nc(C)n12	–	–	–	–	–
O=C(NC1CC1)c1cccc(Nc2ccc(-c3ccc4c(c3)OCCO4)nn2)c1	–	31.6µM	–	–	–
Cc1nn(CCC(=O)O)c2nc(-c3cccnc3)cc(C(F)(F)F)c12	–	–	–	–	–
Cc1oc2cc3oc(=O)c(CC(=O)N[C@H](C(=O)N[C@@H](C(=O)O)c4ccccc4)C(C)C)c(C)c3cc2c1C	?	50.1µM	–	–	·
O=C(O)c1ccc(-n2ncc(Cl)c(Cl)c2=O)cc1	·	·	·	·	10µM
Cc1cc(NC(=O)CSc2ccc3nnc(-c4cccs4)n3n2)no1	–	–	–	–	11µM
SMILES	Pin1 inh	gsp antag	TSHR antag	TCR act	gsp ag
CC1(C)CC(=O)C2=C(C1)OC(=O)CC2c1cccs1 (centres undefined)	–	–	–	–	–
O=C(CSc1ccc2nnc(-c3ccncc3)n2n1)Nc1ccc2c(c1)OCO2	–	–	–	–	16µM
O=C(O)c1ccc(Cl)c(S(=O)(=O)N(Cc2ccccc2)c2ccc(F)cc2)c1	–	–	–	–	–
CC1=CC(=O)C(C(C)C)=C/C1=N/OS(=O)(=O)c1ccccc1	–	–	-98	–	–
O=S(=O)(Nc1ccc(O)c(Sc2nc3ccccc3s2)c1)c1cc(Cl)ccc1Cl	–	·	·	·	·
Cc1nnc(Sc2cc(NCCCO)c([N+](=O)[O-])c3nonc23)s1	?	–	-86	–	–[15.4 µM]
Cc1cccc(NC(=O)/C(C#N)=C\c2cc(C)n(-c3ccc(C(=O)O)cc3)c2C)c1	–	25.1µM	–	–	–
CCOc1ccc(/C=N/NC(=O)c2ccccc2O)cc1CN1CC2CC(C1)c1cccc(=O)n1C2 (centres undefined)	–	35.5µM	–	–	·
C(=N\Nc1nc(-c2ccccc2)cs1)/c1ccncc1	–	–	–	–	–[15.4 µM]
O=C(COc1ccccc1F)Nc1ccc2c(c1)CCC2	–	–	–	–	–
CC(C)(C)CC(=O)Nc1nnc(C(F)(F)F)s1	–	–	–	–	–
CCn1c(=S)[nH]c2nc3c(cc2c1=O)CCCC3	–	–	–	–	8.91µM
COc1cc(C2C(C#N)=C(N)Oc3cc(N)ccc32)cc(OC)c1OC (centres undefined)	–	–[15.4 µM]	–	–	–
COc1cccc(-c2cc3c(=O)n(-c4ccccc4)c(=S)[nH]c3s2)c1	–	–	–	–	11µM
O=C(Nc1nc2ccccc2c(=O)s1)c1ccco1	–	–	–	–	?
O=C(COc1ccc2ccc(=O)oc2c1)Nc1cccc(S(=O)(=O)N2CCCCC2)c1	–	28µM	–	–	?
O=C(OCC(=O)N1CCCCC1)c1c[nH]c2ccccc12	–	–	–	–	–
CC(C)c1nnc(NC(=O)CCCCCN2C(=O)C3C4C=CC(C4)C3C2=O)s1 (centres undefined)	–	–	–	–	–
CCS(=O)(=O)Nc1ccc(C2=NN(C(=O)c3ccccc3)C(c3cccs3)C2)cc1 (centres undefined)	–	28µM	–	–	–
O=C(COC(=O)c1ccc(Br)o1)Nc1ccc2c(c1)OCCO2	–	–	·	–	–
CCc1cc(=O)oc2cc(OC(C)=O)cc(OC(C)=O)c12	–	–	–	–	10µM
Cc1ccc(-c2nn(-c3ccccc3)cc2/C=C/C(=O)OCC(=O)NC2CC2)o1	–	50µM	–	–	–
Cc1ccc(NC(=O)[C@H](Cc2ccccc2)N2Cc3ccccc3C2=O)cc1	–	·	·	·	·
CCOC(=O)C(=O)c1c(C)cc2ccccn12	–	–	–	–	–
O=C1c2ccccc2C(=O)N1Cc1nc2ccccc2c(=O)n1Cc1ccco1	–	–	–	–	–
SMILES	Pin1 inh	gsp antag	TSHR antag	TCR act	gsp ag
CCC(C)n1nccc1NC(=O)C(C)OC(=O)c1cc2ccccc2[nH]1 (centres undefined)	–	–	–	–	–
COc1ccc([N+](=O)[O-])cc1/C=N/NC(=O)/C(=C\c1cccs1)NC(=O)c1ccccc1	–	–	–	–	–
O=C(Cn1cnc2c(oc3ccccc32)c1=O)NCC1CCCO1 (centres undefined)	–	–	–	·	7.1µM
CC(=O)c1c(C)[nH]c(C(=O)NCC2CCCCC2)c1C	–	–	–	–	–
CN1/C(=C\C(=O)COC(=O)c2ccco2)C(C)(C)c2ccccc21	–	–	–	–	–
CC1(C(=O)OCC(=O)Nc2nc(-c3ccc(F)c(F)c3)cs2)CC1(Cl)Cl (centres undefined)	–	50µM	–	–	–
